Results from paper PMC8384837, “Expanding the binding specificity for RNA recognition by a PUF domain”.
Numbering of substitutions follows the chain as printed.

Key:
Experiment in all cases: yeast three-hybrid, YBZ-1, SC-Leu-His + 0.5 mM 3-AT, 4 days
Conditions in all cases: tags: N-Gal4 AD-HA kept; label: inside an RPR1-promoter hybrid RNA with tandem MS2 sites; ssRNA
PUM1 PUF domain R5-AAR = PUM1 PUF domain R5-AAR (Homo sapiens, UniProt Q14671 828-1176, C1007A;R1008A;Q1011R)
How it was run: (§1)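 Pumilio-1 PUF domain libraries, randomized (NNK) at the three base-contacting residues of each repeat, were co-expressed with matching RNA elements from a centromeric plasmid in strain YBZ-1 (LexA–MS2 coat fusion, HIS3 reporter). Transformants were plated on SC-Leu (input) and SC-Leu-His + 0.5 mM 3-AT (selection) for four days, and repeat regions were PCR-amplified and Illumina-sequenced. The interaction score is the log2 change in variant frequency from input to selection, with pseudocount 1 where absent.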

PUM1 PUF domain R6-KWC = molecular target: T1, PUM1 PUF domain R6-KWC (Homo sapiens, UniProt Q14671 828-1176, N1043K;Y1044W;Q1047C)
T1 sequence: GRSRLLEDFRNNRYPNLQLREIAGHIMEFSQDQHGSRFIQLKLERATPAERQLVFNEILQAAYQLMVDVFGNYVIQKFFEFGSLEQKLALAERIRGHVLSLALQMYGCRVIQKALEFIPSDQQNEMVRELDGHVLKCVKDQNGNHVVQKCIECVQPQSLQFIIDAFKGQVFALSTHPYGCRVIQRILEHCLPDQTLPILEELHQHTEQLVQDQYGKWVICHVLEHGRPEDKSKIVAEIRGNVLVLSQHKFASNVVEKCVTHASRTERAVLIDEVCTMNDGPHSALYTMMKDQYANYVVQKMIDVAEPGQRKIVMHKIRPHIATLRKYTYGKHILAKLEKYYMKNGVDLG
How it was run: as §1

PUM1 PUF domain R6-RWL = molecular target: T2, PUM1 PUF domain R6-RWL (Homo sapiens, UniProt Q14671 828-1176, N1043R;Y1044W;Q1047L)
T2 sequence: T1 sequence with K216R, C220L
How it was run: as §1

PUM1 PUF domain R6-CWL = molecular target: T3, PUM1 PUF domain R6-CWL (Homo sapiens, UniProt Q14671 828-1176, N1043C;Y1044W;Q1047L)
T3 sequence: T1 sequence with K216C, C220L
How it was run: as §1

PUM1 PUF domain R8-HFP = PUM1 PUF domain R8-HFP (Homo sapiens, UniProt Q14671 828-1176, N1122H;Y1123F;Q1126P)
How it was run: as §1

PUM1 PUF domain R8-PYC = PUM1 PUF domain R8-PYC (Homo sapiens, UniProt Q14671 828-1176, N1122P;Q1126C)
How it was run: as §1

PUM1 PUF domain R4-DFR = PUM1 PUF domain R4-DFR (Homo sapiens, UniProt Q14671 828-1176, N971D;H972F;Q975R)
How it was run: as §1

[1] = molecular target: PUM1 PUF domain R1-QFR R2-VFQ R7-NPG (Homo sapiens, UniProt Q14671 828-1176, S863Q;R864F;Q867R;N899V;Y900F;S1079N;N1080P;E1083G)
How it was run: as §1

PUM1 PUF domain R1-TKK = PUM1 PUF domain R1-TKK (Homo sapiens, UniProt Q14671 828-1176, S863T;R864K;Q867K)
How it was run: as §1

PUM1 PUF domain R3-RPQ = PUM1 PUF domain R3-RPQ (Homo sapiens, UniProt Q14671 828-1176, C935R;R936P)
How it was run: as §1

With “GGCUAGAACUAGUGGAUCCCCCGGCGCCCGGCGGCUCGAGCCCGGGUAAGUGUCAAUAGUCUGCAUGCCGCCGGGCGCCAUGCCUGCAGGUCGACUCUAGAAAACAUG” the binding signal (PUM1 PUF domain R5-AAR) was 4.02 log2 enrichment (interaction score).

With “GGCUAGAACUAGUGGAUCCCCCGGCGCCCGGCGGCUCGAGCCCGGGUAAGUGUUAAUAGUCUGCAUGCCGCCGGGCGCCAUGCCUGCAGGUCGACUCUAGAAAACAUG” the binding signal (PUM1 PUF domain R5-AAR) was 1.62 log2 enrichment (interaction score).

For “GGCUAGAACUAGUGGAUCCCCCGGCGCCCGGCGGCUCGAGCCCGGGUAAGUGAAAAUAGUCUGCAUGCCGCCGGGCGCCAUGCCUGCAGGUCGACUCUAGAAAACAUG”, the binding signal (PUM1 PUF domain R6-KWC) was 6.72 log2 enrichment (interaction score).

With “GGCUAGAACUAGUGGAUCCCCCGGCGCCCGGCGGCUCGAGCCCGGGUAAGUGUAAAUAGUCUGCAUGCCGCCGGGCGCCAUGCCUGCAGGUCGACUCUAGAAAACAUG” the binding signal (PUM1 PUF domain R6-RWL) was 5.11 log2 enrichment (interaction score) and the binding signal (PUM1 PUF domain R6-CWL) was 3.76 log2 enrichment (interaction score).

For “GGCUAGAACUAGUGGAUCCCCCGGCGCCCGGCGGCUCGAGCCCGGGUAAGCGUAAAUAGUCUGCAUGCCGCCGGGCGCCAUGCCUGCAGGUCGACUCUAGAAAACAUG”, the binding signal (PUM1 PUF domain R8-HFP) was 6.79 log2 enrichment (interaction score) and the binding signal (PUM1 PUF domain R8-PYC) was 3.77 log2 enrichment (interaction score).

In the case of “GGCUAGAACUAGUGGAUCCCCCGGCGCCCGGCGGCUCGAGCCCGGGUAAGUGUAUAUAGUCUGCAUGCCGCCGGGCGCCAUGCCUGCAGGUCGACUCUAGAAAACAUG”, the binding signal (PUM1 PUF domain R4-DFR) is reported as 6.14 log2 enrichment (interaction score).

In the case of “GGCUAGAACUAGUGGAUCCCCCGGCGCCCGGCGGCUCGAGCCCGGGUAAGUGUACAUAGUCUGCAUGCCGCCGGGCGCCAUGCCUGCAGGUCGACUCUAGAAAACAUG”, the binding signal (PUM1 PUF domain R4-DFR) is reported as 5.83 log2 enrichment (interaction score).

In the case of “GGCUAGAACUAGUGGAUCCCCCGGCGCCCGGCGGCUCGAGCCCGGGUAAGUUUAAAACGUCUGCAUGCCGCCGGGCGCCAUGCCUGCAGGUCGACUCUAGAAAACAUG”, the binding signal [1] is reported as 6.82 log2 enrichment (interaction score).

“GGCUAGAACUAGUGGAUCCCCCGGCGCCCGGCGGCUCGAGCCCGGGUAAGUGUAAAUCGUCUGCAUGCCGCCGGGCGCCAUGCCUGCAGGUCGACUCUAGAAAACAUG” was tested, and the binding signal (PUM1 PUF domain R1-TKK) was 3.92 log2 enrichment (interaction score).

With “GGCUAGAACUAGUGGAUCCCCCGGCGCCCGGCGGCUCGAGCCCGGGUAAGUGUAAUUAGUCUGCAUGCCGCCGGGCGCCAUGCCUGCAGGUCGACUCUAGAAAACAUG” the binding signal (PUM1 PUF domain R3-RPQ) was 3.45 log2 enrichment (interaction score).
